ADAM17 inh: inhibits human ADAM17. hit rate 0.83% among 370,000. P78536. inhibition, % at 6.95 µM. AID 720648. recombinant ADAM17, EDANS/DABCYL FRET peptide cleavage;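 active = inhibition above the mean of compounds lying between control limits plus 3 SD, set per campaign, cut at about 8.5% in these data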;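 also: 0% = DMSO-only wells as the low control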
Target sequence (P78536 215-824 limits assumed): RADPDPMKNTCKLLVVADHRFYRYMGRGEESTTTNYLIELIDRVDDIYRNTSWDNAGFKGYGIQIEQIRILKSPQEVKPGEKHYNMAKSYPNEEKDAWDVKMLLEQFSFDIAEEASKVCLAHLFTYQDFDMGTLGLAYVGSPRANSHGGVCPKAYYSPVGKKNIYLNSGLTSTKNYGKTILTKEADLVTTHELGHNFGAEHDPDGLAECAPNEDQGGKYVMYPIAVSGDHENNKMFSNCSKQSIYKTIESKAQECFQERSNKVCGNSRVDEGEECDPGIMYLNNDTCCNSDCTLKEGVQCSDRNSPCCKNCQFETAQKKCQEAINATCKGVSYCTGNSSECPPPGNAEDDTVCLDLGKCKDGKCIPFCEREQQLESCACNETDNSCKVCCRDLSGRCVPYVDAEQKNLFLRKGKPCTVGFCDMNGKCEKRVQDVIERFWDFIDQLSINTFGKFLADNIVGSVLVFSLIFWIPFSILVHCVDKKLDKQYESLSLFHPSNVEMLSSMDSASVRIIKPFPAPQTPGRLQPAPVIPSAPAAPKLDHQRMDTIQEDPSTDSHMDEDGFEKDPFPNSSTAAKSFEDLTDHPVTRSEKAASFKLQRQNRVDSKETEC
ADAM10 inh: inhibitors of human ADAM10; AID 720582; recombinant ADAM10, EDANS/DABCYL FRET peptide cleavage, 3 h; O14672; inhibition, % at 7 µM; hit rate 0.62% among 370,000;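 active = inhibition above a per-campaign cutoff equal to the mean of compounds falling between control-based bounds plus 3 SD, cut at about 20% in these data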;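 also: 0% = DMSO wells while the 100% control is not disclosed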
PLC-beta3 inh: PLC-beta3 (human) inhibition, primary screen. Q01970. Purified PLC-beta3, fluorogenic substrate, fluorescence. inhibition, % at 12.2 µM. hit rate 0.18% among 370,000; in the data active = inhibition above about 11%;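 also: 0% = median of compound wells on plate and 100% = full blocker control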
KLK7 zymogen act: proKLK7 (human) activation, primary screen. P49862. activation, % at 7 µM. hit rate 0.9% among 370,000. purified proKLK7, EDANS-DABCYL substrate fluorescence; 100% is mature enzyme control, 0% vehicle. AID 652039;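 active = activation above the mean of all tested compounds plus 3 SD, computed per campaign excluding outliers beyond control limits, cut at about 13% in these data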
PLC-gamma1 inh: PLC-gamma1 (human) inhibition, primary screen; P19174; purified PLC-gamma1, fluorogenic substrate, fluorescence; inhibition, % at 12.2 µM; hit rate 0.84% among 370,000; AID 720700
PLCgamma1 ctr: counter-screen for PLC-beta3 inhibitors: inhibitors of human PLC-gamma1. purified PLC-gamma1, fluorogenic substrate, fluorescence. shares compounds with PLC-gamma1 inh. hit rate 3.1% among 3,300. inhibition, % at 12.3 µM. AID 743258
PLCb3 confirm: confirmation of human PLC-beta3 inhibitors | shares compounds with PLC-gamma1 inh | inhibition, % at 12.3 µM | purified PLC-beta3, fluorogenic substrate fluorescence | hit rate 1% among 3,300; in the data active = inhibition above about 11%
Numbers without * were called inactive; i = inactive; x = not tested or not shown. Hits are enriched below; roughly 2.9% of the tested compounds scored in any of these assays. Rule as the data show it, unless noted: active = inhibition above about 9.5%; inactive = the rest.

SMILES	ADAM17 inh	ADAM10 inh	PLC-beta3 inh	KLK7 zymogen act	PLC-gamma1 inh	PLCgamma1 ctr	PLCb3 confirm
C=CC[C@H](CC(=O)NCCO)C(=O)N[C@@H](COC(=O)[C@@H](CC=C)CC(=O)OC(C)(C)C)Cc1c[nH]c2ccccc12	-0.3	2.5	0.9	0.2	2.3	x	x
COC(=O)C1=CN(Cc2ccc(F)cc2)C=C(C(=O)OC)C1c1ccc(O)c(OC)c1	-10.6	-25.4	-21.4	-0.3	-14.9	x	x
Cc1ccccc1NC(=O)C1CC(=O)N(c2ccc3c4c(cccc24)CC3)C1 (stereo unspecified)	0.1	5.1	0.6	0.8	-0.4	x	x
COc1ccc(Cc2nnc(N/N=C/c3ccc(C)o3)[nH]c2=O)cc1	0.6	1.9	1.0	-0.6	2.5	x	x
COc1ccc([N+](=O)[O-])cc1NC(=O)C(C)OC(=O)CSC(C)C(=O)Nc1cc(C)on1 (stereo unspecified)	4.1	3.1	3.7	0.0	10.4*	-1.6	0.3
Cc1ccccc1NC(=O)C1CC(=O)N(c2ccccc2F)C1 (stereo unspecified)	5.7	5.9	11.3*	1.1	3.2	-2.4	-1.4
CCN(CC)S(=O)(=O)c1cccc(NC(=O)COc2ccc(C#N)cc2OC)c1	3.5	7.2	2.3	0.1	0.6	x	x
Cc1cc(-c2nc3ccccc3o2)c2ccccc2n1	-52.0	-216.1	-32.9	1.7	-23.7	x	x
Cc1ccnc(NC(=O)CNC(=O)COc2ccccc2)c1	-3.9	7.1	-2.2	-0.2	-1.6	x	x
O=C1NC(=O)/C(=C\c2ccc(OCc3ccccc3)cc2)S1	-1.9	-4.5	-4.9	-6.5	1.9	x	x
CCOC(=O)c1ccc(N2C(=O)c3n[nH]c(C)c3C2c2ccc(OC)cc2)cc1 (stereo unspecified)	-1.5	7.3	1.9	0.3	0.8	x	x
CC(=O)NN1C(=O)c2ccccc2NC1c1ccc(N(C)C)cc1 (stereo unspecified)	-434.0	i	i	7.9	i	x	x
CC(=O)C1=C(O)C(=O)N(Cc2cccnc2)C1c1ccc(Cl)cc1 (stereo unspecified)	-4.2	-6.8	3.0	0.1	3.3	x	x
Cc1cccc(OCC(=O)OCC(=O)N(CC(C)C)c2c(N)n(Cc3ccccc3)c(=O)[nH]c2=O)c1C	5.3	4.4	9.6	0.1	14.1*	-4.6	-0.6
Nc1nc(Cl)nc2c1ncn2[C@H]1C[C@H](O)[C@@H](CO)O1	-3.0	-0.6	1.1	0.6	-1.4	x	x
CCC(=O)c1cn(CC(=O)NCc2ccco2)c2ccccc12	1.6	4.7	2.4	0.1	10.0*	-1.1	2.4
O=C(Cc1ccccc1Cl)Nc1cccc(S(=O)(=O)N2CCOCC2)c1	5.0	10.3	2.1	-0.1	9.9*	-2.9	-3.0
C=CCNc1nc(Cl)nc(Nc2ccccc2)n1	3.5	8.3	-2.6	-0.1	10.8*	3.4	4.7
CCNC(=O)C(Cc1ccccc1)NC(=O)OCc1ccccc1 (stereo unspecified)	-5.7	-2.5	-1.9	0.4	0.5	x	x
O=C(CN(Cc1ccc(F)cc1)S(=O)(=O)c1ccc(S(=O)(=O)N2CCOCC2)cc1)Nc1ccccc1	6.1	6.5	11.1*	-0.6	8.2	-5.2	-2.2
O=C(CSc1nnc(-c2ccc(Br)cc2)n1C1CCCCC1)N1CCCC1	7.2	11.7	5.8	-0.2	15.6*	-4.0	-1.8
Cc1ccc(CN2CC(C(=O)N(CC(C)C)c3c(N)n(Cc4ccccc4)c(=O)[nH]c3=O)CC2=O)cc1 (stereo unspecified)	-3.4	-11.7	-7.2	0.2	10.0*	-4.0	-0.3
O=C(/C=C/c1ccco1)c1ccccc1O	-3.1	-12.5	-15.8	8.3	-14.6	x	x
O=C1N=C2SCCN2/C1=C\c1ccccc1Cl	4.5	15.9	-1.3	0.3	11.0*	-8.4	-6.3
COc1cc(OC)nc(Nc2nc(C(N)CCc3ccccc3)cs2)n1 (stereo unspecified)	2.2	3.4	2.5	0.1	10.5*	-9.4	-3.5
SMILES	ADAM17 inh	ADAM10 inh	PLC-beta3 inh	KLK7 zymogen act	PLC-gamma1 inh	PLCgamma1 ctr	PLCb3 confirm
CCOc1c(C(=O)CC)cc2c(C)cc(=O)oc2c1C	-6.8	-3.7	-4.7	0.5	-3.6	x	x
O=C(CCN1C(=O)CSc2ccccc21)Nc1ccc(C(F)(F)F)cc1	-0.8	-8.3	-8.9	-1.1	0.3	x	x
O=C(CCc1nnc(Cc2c[nH]c3ccccc23)o1)NC1CCCC1	6.4	6.5	4.2	0.0	11.7*	-4.6	-3.8
COCC1CCN(C(=O)c2cc(COc3ccccc3SC)on2)C1 (stereo unspecified)	0.4	-2.0	-5.6	0.2	-2.4	x	x
O=[N+]([O-])c1nccn1CC(O)CO (stereo unspecified)	-6.4	-6.9	8.0	-0.7	10.3*	-1.9	1.5
Cc1ccc(S(=O)(=O)N2CCN(C(=O)CSc3nnnn3C)CC2)c(C)c1	-3.6	-7.0	-3.4	-0.2	0.5	x	x
Cc1nccn1CCCNC(=O)c1nc(Cn2cc([N+](=O)[O-])cn2)no1	3.5	12.8	2.2	0.1	9.6*	8.6	1.9
NC(=O)c1ccc(NC(=O)CN2CCN(S(=O)(=O)c3ccc4ccccc4c3)CC2)cc1	-0.9	-1.5	-2.8	0.2	-25.6	x	x
Cc1nn(S(=O)(=O)c2ccc([N+](=O)[O-])cc2)c(C)c1Sc1ccccc1	-4.4	8.6	1.9	-0.2	-1.1	x	x
O=C(O)c1cccc(-n2cccc2/C=C2/NC(=O)N(c3ccc(Cl)cc3)C2=O)c1	0.3	6.8	-10.0	-0.3	22.5*	-7.5	-22.7
O=C(CC1SC(=Nc2ccccc2)N(CCc2ccccn2)C1=O)Nc1ccc(F)cc1 (stereo unspecified)	0.0	7.4	4.8	0.5	9.8*	3.0	5.2
CCCC(=O)Nc1c(C(=O)OCC)oc2ccccc12	1.1	-0.1	-1.6	0.1	1.4	x	x
O=C(c1ccc([N+](=O)[O-])cc1)N(Cc1ccccc1)Cc1ccccc1	7.6	9.5	10.1	0.8	10.3*	0.2	6.4
O=C(O)c1cccc(NC(=S)NC(NC(=O)c2cccc([N+](=O)[O-])c2)C(Cl)(Cl)Cl)c1 (stereo unspecified)	4.8	5.1	6.6	0.4	10.9*	-6.0	-4.8
CC1=NN(c2ccc(Cl)cc2)C(=O)C1	3.4	7.0	8.2	0.2	13.3*	-6.3	-2.6
CCOc1ccccc1C(=O)N/N=C/c1cccc2cccnc12	-2.1	-3.6	7.3	-0.8	14.0*	-6.7	-0.9
Cc1noc(C)c1S(=O)(=O)N(C)C[C@H]1OCc2cn(nn2)CCCC(=O)N([C@@H](C)CO)C[C@@H]1C	-5.1	-8.0	-1.7	-0.5	0.7	x	x
CCC(C)c1ccccc1NC(=O)COC(=O)C1=COCCO1 (stereo unspecified)	-5.2	0.1	0.9	0.0	1.2	x	x
COc1ccc(C2=Nc3ccc(C)cc3C(c3ccccc3)N2CC(=O)NN)cc1 (stereo unspecified)	-2.9	-0.6	-4.2	-0.3	-7.8	x	x
NC(=O)CCn1nc(-c2ccc(Cl)cc2)c2ccccc2c1=O	-1.4	2.2	2.0	0.4	12.0*	-7.0	-6.8
